# An excerpt weighted towards active compounds, which were near 1.5% of everything screened.
# AID504770: growth inhibitors of E. coli YBA685 in a screen for V. cholerae RctB (chromosome II replication) inhibitors; 130,000 tested, 0.27% active; E. coli YBA685 rctB-dependent plasmid, OD600 growth, 3 h; active compounds read low; z-score (no concentration beside the values); in the data active means z-score below about -2, passing the limit was not always enough
# MenB inh: Mtb MenB enzyme inhibition. 100,000 tested, 0.43% active. inhibition, % (test concentration not listed). P9WNP5. AID 540299. MenB enzyme assay, absorbance read-out; in the data active means inhibition above about 21%, passing the limit was not always enough
# Mtb MbtI inh: MbtI salicylate synthase inhibition; P9WFX0; purified MbtI enzyme, fluorescence intensity read-out; inhibition, % (test concentration not listed); 100,000 tested, 0.89% active; in the data active means inhibition mostly above about 56%, no sharp cut-off; inactive means mostly below about 77%
# Polio RdRp inh: inhibitors of poliovirus RNA polymerase binding and polymerization. poliovirus polymerase elongation, fluorescence polarization; active compounds read low. 150,000 tested, 0.66% active. % elongation, % (compound at 16.7 µg/mL). P03300; in the data active means % elongation below about 90%
# Target sequence (P03300 1749-2209 limits assumed): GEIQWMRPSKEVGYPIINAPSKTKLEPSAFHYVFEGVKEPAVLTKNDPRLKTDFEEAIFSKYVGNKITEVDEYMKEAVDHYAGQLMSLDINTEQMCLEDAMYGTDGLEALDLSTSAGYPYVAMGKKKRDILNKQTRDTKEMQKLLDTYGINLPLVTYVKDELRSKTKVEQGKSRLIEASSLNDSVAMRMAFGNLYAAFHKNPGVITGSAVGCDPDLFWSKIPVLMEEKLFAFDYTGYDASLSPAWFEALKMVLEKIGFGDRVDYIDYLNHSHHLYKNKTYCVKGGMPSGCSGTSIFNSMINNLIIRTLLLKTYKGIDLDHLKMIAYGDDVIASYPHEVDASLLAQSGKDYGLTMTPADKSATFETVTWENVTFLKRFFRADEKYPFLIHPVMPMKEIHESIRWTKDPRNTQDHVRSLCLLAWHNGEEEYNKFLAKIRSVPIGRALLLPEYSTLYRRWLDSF
# * marks the source's active call; other numbers are inactive results; i = inactive; / = no result given.
SMILES,AID504770,MenB inh,Mtb MbtI inh,Polio RdRp inh
CC1(C)N(O)C2=C(N=O)CCC(N=O)=C2N1O,-0.6,-8.3,5.2,101.0
C[N+](C)(Cc1ccccc1)Cc1ccccc1,-0.45,-8.3,/,107.0
CCN(CC)CCNCc1ccc(-c2ccccc2)o1,-0.2,32.7*,11.4,102.0
O=C(COC(=O)c1cccc(S(=O)(=O)N2CCCC2)c1)c1ccccc1,-0.4,-6.7,-13.5,107.0
CCN1C(=O)N(c2ccccc2)P(=S)(N2CCCC2)c2cc3c(cc21)OCCO3 (stereo not given),-0.25,-17.6,89.8*,87.0*
Cc1cc(OC(=O)c2cc(-c3ccc4c(c3)OCCO4)on2)ccc1Cl,/,/,/,-17.0*
NNc1ccc(Cl)c(Cl)c1,-3.6*,/,-3.4,96.0
COc1ccc2c(CC(=O)NC3CCCCCC3)coc2c1,-1.05,-17.1,-14.4,105.0
CCc1ccc(N2C(=O)N(CC(N)=O)C3CS(=O)(=O)CC32)cc1 (stereo not given),0.7,-5.5,-15.9,100.0
S=C(c1ccc(Cl)cc1)N1CCCCC1,0.5,-74.6,39.0,99.0
FC(F)(F)c1ccccc1CN1CCN(CC2CC3C=CC2C3)CC1 (stereo not given),-0.55,-1.6,/,48.0*
Cc1ccc(SC#N)c(N)n1,-2.5*,/,/,/
COc1ccc(-c2cn3c(n2)sc2cc(C(=O)NCCCN4CCCCC4)ccc23)cc1,/,/,/,90.0*
CCC(CC)C(=O)Nc1nc2ccc(OC)cc2s1,0.95,-12.3,0.9,101.0
Cc1sc2nc(CC#N)[nH]c(=O)c2c1C,-0.4,/,3.1,107.0
CN(C)c1ccc(/C=N/c2nc3ccccc3o2)cc1,0.35,-3.0,-9.1,112.0
Cc1nc(=O)c(-c2ccccc2)c(C)n1CCc1cnc[nH]1,-0.85,-7.0,-14.4,99.0
COc1ccc(/C=N/n2cn[nH]c2=S)cc1OC,-1.15,-26.7,-13.1,104.0
O=c1c(=Nc2ccccc2O)c(=O)c2ccccc12,-0.9,-8.1,/,95.0
CCc1c(CN2CCN(c3cccc(C)c3C)CC2)csc1C,/,/,/,56.0*
CCN1C(=O)/C(=C/C=C2/Sc3cc(NC(C)=O)ccc3N2CC)N(c2ccccc2)C1=S,1.5,-10.6,8.7,102.0
C1CCN(c2nc(N3CCCC3)nc(N3CCNCC3)n2)C1,0.1,32.8*,-21.6,100.0
Cc1ccccc1C(=O)NC(=S)N1CC(C)OC(C)C1 (stereo not given),-0.9,-26.1,-3.8,102.0
CCCC12CN3CC(CCC)(CN(C1)C3C(O)C(O)C(O)C(O)CO)C2=O (stereo not given),-0.3,14.2,-1.1,102.0
CCn1nc(N)c2c(O)[nH]c(=O)cc21,0.6,-54.1,17.5,40.0*
SMILES,AID504770,MenB inh,Mtb MbtI inh,Polio RdRp inh
CCc1c(C)sc(NC(=O)CCCC(=O)O)c1C(N)=O,-0.55,-2.5,/,81.0*
CCNc1nc(Oc2ccc(OCC)nn2)nc(N2CCOCC2)n1,-0.7,/,/,/
CN=C1S/C(=C\c2ccc(Cl)cc2)C(=O)N1C,0.05,5.9,5.6,88.0*
Cc1nc(C(=O)Oc2ccc(Cl)cc2)sc1C(=O)Oc1ccc(Cl)cc1,0,-7.5,55.2,42.0*
CCOC(=O)c1sc2nc(C(F)(F)F)nn2c1C,-2.5*,/,/,/
Cc1ccc(OC(=O)c2cc(-c3ccc4c(c3)OCCO4)on2)cc1C,/,/,/,103.0
C=CCn1c(C)c(C=C(C#N)C#N)c2ccccc21,-0.55,-89.2,-8.9,102.0
CCOC(=O)c1c(CN2CCOCC2)n(C)c2ccc(O)cc12,0.65,-1.5,/,68.0*
CCN(CC)C(=O)Oc1cc(COC)nc(-c2ccccc2)n1,-3*,/,/,/
NC(=O)CN(C1CCCCC1)S(=O)(=O)c1ccc(Br)cc1,-0.2,41.0*,i,99.0
O=C(O)CCC(=O)N1CC(=O)Nc2ccccc21,-0.05,-7.7,/,96.0
CC(CO)(CO)NC(=S)Nc1ccc(F)c(Cl)c1,0.25,0.4,55.4*,107.0
O=C1CCN=C(SCC(=O)Nc2ccccc2)N1,0.35,2.6,-4.6,102.0
COc1ccc2c(c1)Cc1sc(NC(=O)c3ccccc3C)nc1-2,/,/,/,83.0*
CN1C(=O)Cc2cc(S(=O)(=O)CCC(=O)N3CCn4c3nc3ccccc34)ccc21,-0.35,-20.0,-19.4,102.0
COc1ccc(NS(=O)(=O)c2ccc3oc(SC)nc3c2)cc1,0,-47.7,91.8*,82.0*
CCN(CC)Cc1nc2sc(C)c(C)c2c(=S)[nH]1,-0.6,-73.5,79.5*,101.0
O=C(c1cc2c(s1)CCCCCC2)N1CCC2(CC1)OCCO2,-0.1,-8.5,0.6,99.0
Fc1ccccc1-c1nnc2ccc(C(F)(F)F)cn12,0.95,13.7,/,16.0*
Cc1c(C#N)c(NC(=O)CSc2nc3ccccc3s2)n(CC2CCCO2)c1C (stereo not given),0,-25.2,4.1,106.0
CSc1nc2c(sc(=S)n2-c2ccccc2C)c(=O)n1-c1ccccc1C,1.15,-3.4,61.8*,97.0
CC1C(=O)NN=C1C(=O)N/N=C/c1ccc(OC(=O)c2ccco2)cc1 (stereo not given),-0.95,-7.0,-4.2,99.0
COc1ccc(-n2c(-c3ccco3)nc3ccccc3c2=O)cc1,0,-2.1,-1.3,100.0
Cc1cc(=O)oc2cc(OCC(=O)OCc3cn4cc(Cl)ccc4n3)ccc12,1.2,-0.5,-153.5,105.0
CC(=O)N(C(C)=O)c1ncnc2sc3c(c12)CCCC3,1.9,-50.5,i,99.0
SMILES,AID504770,MenB inh,Mtb MbtI inh,Polio RdRp inh
COc1ccccc1NC(CC(=O)c1ccccc1)C(=O)O (stereo not given),0.45,-8.8,/,106.0
Cc1ccc(N=NN(C)C)cc1,-6.65*,/,/,/
CC(OC(=O)c1cc(S(=O)(=O)N(C)C)ccc1N1CCCC1)C(=O)N1CCc2ccccc21 (stereo not given),-2.95*,-2.2,0.4,103.0
Nc1nonc1C(=O)NCCN=Cc1ccccc1O,-0.75,-8.7,5.8,106.0
O=C1NC(=O)N(c2ccccc2)C(=O)/C1=C/c1ccccc1,2.1,-40.1,3.2,98.0
CCc1nc2ccc(NC(C)=O)cc2c(=O)n1Cc1ccccc1,-0.3,-18.2,3.8,104.0
CCN(CC)c1ccc(N)c(C)c1,-0.1,-3.4,98.4*,101.0
COc1cc(C(=O)COC(=O)C2CC(=O)N(Cc3ccco3)C2)cc(OC)c1OC (stereo not given),-0.5,-22.7,8.6,104.0
CCN(CC)Cc1cc(O)c(CN(CC)CC)cc1O,0.35,/,94.5*,98.0
COc1ccc(-c2nc(CSc3nc(C)c(C)n3C3CCCC3)cs2)cc1OC,-0.35,-38.5,0.0,102.0
O=C(CSc1ncc(C(F)(F)F)cc1Cl)N1CCNC1=O,1.25,3.0,57.7*,104.0
CCCCNC(=O)CSc1nc(-c2ccc(OC)cc2)cc(C(F)(F)F)n1,/,/,/,105.0
CC1=NN(c2ccccc2)C(=O)/C1=C/c1cn(CC(O)CN2CCCCC2)c2ccccc12 (stereo not given),-0.5,-83.3,-0.3,101.0
COCCNC(=S)N1c2ccccc2CC1C (stereo not given),-1.2,-33.2,63.7*,84.0*
Cc1ccc(-c2nnc(SCCC(=O)N3CCOCC3)o2)cc1,-0.2,28.3*,9.6,99.0

# Screening results as filed in PubChem.
